Measured values as given in PubChem BioAssay AID1159580 (chemical genetic matrix, 2015).
Screen size: about 5,500 compounds; about 2,000 (36%) were called active. Another 18% or so got no clear call; they are omitted. Cut-off read from the data, not from the text of the source: active = normalized growth mostly below about 0.91 (no sharp cut-off); inconclusive = no clear call, values can overlap the other calls; inactive = mostly above about 0.92. The list shows a part of the results.

Assay: chemical genetic growth profiling, strain panel (AID 1159580);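 note: tested at 20 µM; growth read once vehicle control cultures reached saturation at 30 °C; 1 = growth at the plate median or of vehicle wells; lower values mean less growth of the strain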
Details: growth OD

Measured: normalized growth

O=C(Nc1ccccc1)Nc1ccccc1
inactive: S. cerevisiae deletion strains, locus YKL009W, strain mrt4, hits give low values 0.956 | S. cerevisiae deletion strains, locus YKL068W, hits give low values 0.975 | S. cerevisiae deletion strains, locus YKL085W, strain MDH1 (second series), hits give low values 0.979 | S. cerevisiae deletion strains, locus YKL085W, strain MDH1, hits give low values 0.979 | S. cerevisiae deletion strains, locus YKL160W, strain elf1, hits give low values 0.95 | S. cerevisiae deletion strains, locus YKR001C, strain vps1, hits give low values 0.97 | S. cerevisiae deletion strains, locus YKR026C, strain gcn3, hits give low values 0.967 | S. cerevisiae deletion strains, locus YKR091W, strain srl3, hits give low values 0.962 | S. cerevisiae deletion strains, locus YLL001W, strain dnm1, hits give low values 0.982 | S. cerevisiae deletion strains, locus YLL026W, hits give low values 0.958 | S. cerevisiae deletion strains, locus YLL041C, strain sdh2, hits give low values 0.982 | S. cerevisiae deletion strains, locus YLR027C, strain aat2, hits give low values 0.944 | S. cerevisiae deletion strains, locus YLR058C, strain SHM2, hits give low values 0.99 | S. cerevisiae deletion strains, locus YLR102C, strain apc9, hits give low values 0.98 | S. cerevisiae deletion strains, locus YLR113W, strain HOG1, hits give low values 1.01 | S. cerevisiae deletion strains, locus YLR221C, strain rsa3, hits give low values 0.957 | S. cerevisiae deletion strains, locus YLR258W, strain gsy2, hits give low values 0.974 | S. cerevisiae deletion strains, locus YLR262C, strain YPT6 (second series), hits give low values 0.96 | S. cerevisiae deletion strains, locus YLR262C, strain YPT6, hits give low values 1.34 | S. cerevisiae deletion strains, locus YLR268W, strain sec22, hits give low values 0.989 | S. cerevisiae deletion strains, locus YLR320W, strain mms22, hits give low values 0.99 | S. cerevisiae deletion strains, locus YLR342W, strain FKS1 (second series), hits give low values 0.991 | S. cerevisiae deletion strains, locus YLR342W, strain FKS1, hits give low values 0.972 | S. cerevisiae deletion strains, locus YLR357W, strain rsc2, hits give low values 0.96 | S. cerevisiae deletion strains, locus YLR370C, strain arc18, hits give low values 0.932 | S. cerevisiae deletion strains, locus YLR371W, strain rom2, hits give low values 0.944 | S. cerevisiae deletion strains, locus YLR384C, strain iki3, hits give low values 0.967 | S. cerevisiae deletion strains, locus YLR418C, strain cdc73, hits give low values 1.06 | S. cerevisiae deletion strains, locus YML016C, strain PPZ1, hits give low values 0.991 | S. cerevisiae deletion strains, locus YML032C, strain rad52, hits give low values 0.98 | S. cerevisiae deletion strains, locus YML120C, strain ndi1, hits give low values 0.98 | S. cerevisiae deletion strains, locus YML124C, strain tub3, hits give low values 0.971 | S. cerevisiae deletion strains, locus YMR058W, strain fet3, hits give low values 0.946 | S. cerevisiae deletion strains, locus YMR078C, strain ctf18, hits give low values 0.981 | S. cerevisiae deletion strains, locus YMR125W, strain sto1, hits give low values 0.949 | S. cerevisiae deletion strains, locus YMR129W, hits give low values 0.959 | S. cerevisiae deletion strains, locus YMR205C, strain PFK2, hits give low values 0.984 | S. cerevisiae deletion strains, locus YMR223W, strain ubp8, hits give low values 0.976 | S. cerevisiae deletion strains, locus YMR231W, strain pep5, hits give low values 0.99 | S. cerevisiae deletion strains, locus YMR263W, strain SAP30, hits give low values 1 | S. cerevisiae deletion strains, locus YMR307W, strain GAS1, hits give low values 1.34 | S. cerevisiae deletion strains, locus YNL067W, strain RPL9B, hits give low values 0.996 | S. cerevisiae deletion strains, locus YNL071W, strain lat1, hits give low values 0.965 | S. cerevisiae deletion strains, locus YNL128W, strain TEP1, hits give low values 1 | S. cerevisiae deletion strains, locus YNL183C, strain NPR1, hits give low values 0.949 | S. cerevisiae deletion strains, locus YNL209W, strain ssb2, hits give low values 0.966 | S. cerevisiae deletion strains, locus YNL233W, strain BNI4, hits give low values 1.05 | S. cerevisiae deletion strains, locus YNL248C, strain rpa49, hits give low values 0.921 | S. cerevisiae deletion strains, locus YNL250W, strain rad50, hits give low values 0.973 | S. cerevisiae deletion strains, locus YNL271C, strain bni1, hits give low values 0.978 | S. cerevisiae deletion strains, locus YNL298W, strain CLA4, hits give low values 1.02 | S. cerevisiae deletion strains, locus YNL307C, strain MCK1, hits give low values 0.985 | S. cerevisiae deletion strains, locus YNL322C, strain KRE1 (second series), hits give low values 0.965 | S. cerevisiae deletion strains, locus YNR049C, strain mso1, hits give low values 0.95 | S. cerevisiae deletion strains, locus YNR052C, strain pop2, hits give low values 0.993 | S. cerevisiae deletion strains, locus YOL012C, strain htz1 0.934 | S. cerevisiae deletion strains, locus YOL147C, strain pex11, hits give low values 0.978 | S. cerevisiae deletion strains, locus YOR001W, strain rrp6, hits give low values 0.957 | S. cerevisiae deletion strains, locus YOR061W, strain CKA2, hits give low values 1.02 | S. cerevisiae deletion strains, locus YOR069W, strain VPS5, hits give low values 1 | S. cerevisiae deletion strains, locus YOR070C, strain gyp1, hits give low values 0.977 | S. cerevisiae deletion strains, locus YOR080W, strain dia2, hits give low values 0.963 | S. cerevisiae deletion strains, locus YOR083W, strain WHI5, hits give low values 0.959 | S. cerevisiae deletion strains, locus YOR106W, strain vam3, hits give low values 0.902 | S. cerevisiae deletion strains, locus YOR136W, strain idh2, hits give low values 0.996 | S. cerevisiae deletion strains, locus YOR144C, strain elg1, hits give low values 0.97 | S. cerevisiae deletion strains, locus YOR184W, strain ser1, hits give low values 1.03 | S. cerevisiae deletion strains, locus YOR231W, strain MKK1, hits give low values 1.01 | S. cerevisiae deletion strains, locus YOR265W, strain rbl2, hits give low values 0.964 | S. cerevisiae deletion strains, locus YOR270C, strain vph1, hits give low values 0.875 | S. cerevisiae deletion strains, locus YOR290C, strain snf2, hits give low values 0.907 | S. cerevisiae deletion strains, locus YOR316C, strain cot1, hits give low values 0.989 | S. cerevisiae deletion strains, locus YPL051W, strain arl3, hits give low values 0.928 | S. cerevisiae deletion strains, locus YPL055C, strain LGE1, hits give low values 1.17 | S. cerevisiae deletion strains, locus YPL078C, strain atp4, hits give low values 0.923 | S. cerevisiae deletion strains, locus YPL106C, strain sse1, hits give low values 0.932 | S. cerevisiae deletion strains, locus YPL240C, strain hsp82, hits give low values 0.967 | S. cerevisiae deletion strains, locus YPL241C, strain CIN2, hits give low values 0.998 | S. cerevisiae deletion strains, locus YPL256C, strain CLN2, hits give low values 0.985 | S. cerevisiae deletion strains, locus YPR119W, strain clb2, hits give low values 0.966 | S. cerevisiae deletion strains, locus YPR141C, strain kar3, hits give low values 0.975 | S. cerevisiae deletion strains, locus YPR163C, strain tif3, hits give low values 0.987 | S. cerevisiae deletion strains, locus YPR167C, strain met16, hits give low values 0.984 | S. cerevisiae deletion strains, strain wtn01, hits give low values 0.996 | S. cerevisiae strains, strain wild type, hits give low values 1.07
active: S. cerevisiae deletion strains, locus YLR039C, strain RIC1, hits give low values 1.38 [resistant]
